LASV entry inh: inhibitors of Lassa virus binding or cell entry. Lassa virus pseudotype entry inhibition, cell reporter. Potency, µM (highest dose often 37.9 µM), actives largely listed as inhibitors. 300,000 compounds, 1.2% hits. AID 540256; calls by dose curve; tested in HEK293 cells; note: nearly all actives have a fitted effect of over 50% in size
Shiga toxin inh: blocks Shiga toxin action in Vero cells. Vero cells, Shiga toxin protein synthesis inhibition reporter. inhibition, % at 38.7 µM. 290,000 compounds, 9.2% hits. AID 2315; in the data active = inhibition mostly above about 28%, no sharp cut-off; inactive = mostly below about 43%
Cycloheximide cs: counter-screen for Shiga toxin inhibitors: cycloheximide protein synthesis inhibition; cell reporter, cycloheximide protein synthesis inhibition counterscreen; max response, %; 300,000 compounds, 12% hits; AID 2314; in the data active = max response mostly above about 13%, no sharp cut-off; inactive = mostly below about 14%; note: read at 38.3 µM for the half of the compounds with a filed dose
Marburg entry inh: inhibitors of Marburg virus binding or cell entry; Marburg virus pseudotyped entry inhibition, cell reporter; Potency, µM (titrated, usually from 37.8 µM), actives largely listed as inhibitors; 300,000 compounds, 1.8% hits; AID 540276; calls by dose curve; tested in HEK293 cells
Hits are given with their value; – = inactive; ? = inconclusive; · = no result shown. Sampled rows, rich in hits. Any-hit rate of the full collection: about 12%.

SMILES | LASV entry inh | Shiga toxin inh | Cycloheximide cs | Marburg entry inh
COc1ccc(CN2C3CCCC2CC(NC(=O)Nc2cccc(C)c2)C3)cc1 (stereo not drawn) | ? | – | – | 4.6µM
CCOc1ccc(N(Cc2ccc(OC)c(OC)c2)C(=O)c2ccco2)cc1 | · | – | – | ·
CCCCc1nc2ccccc2c(N)c1CCC (tested in a mixture with another compound) | ? | – | – | 17.8µM
CCOC(=O)C1CCN(C(=O)COC(=O)c2ccccc2C(=O)c2ccc(Cl)cc2)CC1 | – | · | · | –
CC(C(=O)OCc1nnc(-c2ccccc2)o1)N1C(=O)c2ccccc2C1=O (stereo not drawn) | ? | 92 | 32 | –
COc1cc(/C=N/N2C(=O)CSC2=S)cc(Br)c1O | 15.8µM | – | – | –
Cc1ccc(/C=N/c2sc3c(c2C#N)CCC3)o1 | – | – | – | ?
COC(=O)C1Cc2ccccc2CN1S(=O)(=O)c1ccc(F)cc1 (stereo not drawn) | – | – | – | –
O=C(Nc1ccccc1)c1ccc(OC(=O)c2cc3ccccc3o2)cc1 | – | – | – | –
O=C1CC(c2ccccc2)Sc2nc3ccccc3n21 (stereo not drawn) | – | 99 | 41 | ?
Cc1nc2ncccn2c1-c1csc(Nc2ccccc2)n1 | – | – | – | ?
Cc1ccc(NC(=S)NCCc2ccccc2)nc1 | – | 76 | 25 | –
COc1ccc(-c2csc(N3CCC(c4ccccc4)C3)n2)cc1 (stereo not drawn) | ? | – | – | –
CCCCN(CCCC)C(=O)c1cc2c(=O)n3ccccc3nc2s1 | – | · | · | –
COc1ccc(NCc2nnc(SCC(=O)c3ccc(OC)cc3)n2C)cc1 | – | – | 34 | –
CSc1nnc(NC(=O)c2ccc3c(c2)OCO3)s1 | ? | 68.8 | 48.4 | ?
c1ccc2cc(N3CCCCC3)ccc2c1 | – | · | · | –
C[C@H]1[C@@H](C(=O)N2CCCC2)CC(=O)C(=NOCc2ccccc2)C[C@H]1c1ccccc1 | ? | · | · | –
c1ccc(CCCN2CCN(CCOC(c3ccccc3)c3ccccc3)CC2)cc1 | 16.4µM | · | · | 14.1µM
CC(=O)NS(=O)(=O)c1ccc(NS(=O)(=O)c2ccccc2[N+](=O)[O-])cc1 | – | – | – | –
Cc1cc(-c2ccccc2)n2ncc(-c3ccccc3)c2n1 | ? | 97 | 47 | 3.7µM
NC(=O)c1ccccc1NC(=O)c1cc(S(=O)(=O)N2CCCCC2)ccc1N1CCOCC1 | – | · | · | ?
COc1ccc(NC(=O)CNS(=O)(=O)c2ccc(Cl)cc2)cc1 | – | – | 16 | –
Nc1ccc2ncccc2c1N | – | 41.9 | 28.1 | ?
CCCOc1ccc(C(=O)Nc2ccc(Cl)cn2)cc1 | 18µM | 77 | 30 | 6.3µM
SMILES | LASV entry inh | Shiga toxin inh | Cycloheximide cs | Marburg entry inh
COc1cc(NC(=O)c2cc3ccccc3cc2OC)ccc1NC(=O)c1cccs1 | · | – | – | ·
O=C(Nc1ccccc1[N+](=O)[O-])C1COc2ccccc2O1 (stereo not drawn) | – | 38 | 27 | ?
O=C(NCc1ccccc1Cl)C1CCCN(C(=O)c2cnn(-c3ccccc3)c2-n2cccc2)C1 (stereo not drawn) | – | · | · | –
COc1ccc(Cc2nc3ccc(C(=O)N4CCN(C)C(C)C4)cc3o2)cc1OC (stereo not drawn) | ? | – | 10.8 | ?
CC(C)c1ccc(C(=O)NC2=NCCS2)cc1 | 16.4µM | 63.3 | 53.4 | 7.31µM
O=C(OCc1ccc(Cl)cc1)c1cccnc1Cl | – | – | 18 | –
O=C(NCCc1ccc(O)cc1)c1ccc(Cl)cc1 | – | 69.5 | 55.8 | –
CCc1cc(C(=O)Nc2cnn(Cc3ccc(F)cc3)c2)no1 | – | · | · | –
CCOC(=O)N1CCN(S(=O)(=O)c2ccc(C(=O)N(CCCN(C)C)c3nc4ccc(OC)cc4s3)cc2)CC1 | · | – | – | ·
O=C(NCC1CC1)c1cc(-c2ccccc2)nn1CC1CC(c2cccnc2)=NO1 (stereo not drawn) | · | · | · | –
Cc1ccc(OCC(=O)NCC2(N3CCN(C)CC3)CCCCC2)cc1C | – | · | · | ?
CCCCNC(=O)Cn1ncc2c(C)n(Cc3cccc(Cl)c3)c(C)c2c1=O | – | · | · | –
COc1ccc(N=Nc2[nH]c3ccc(C)cc3c2O)cc1 | ? | 35.0 | 22.4 | ?
CCN1CCOC(=O)C1CC(=O)Nc1ccc(C)c(Cl)c1 (stereo not drawn) | – | · | · | –
Cc1ccc(/C=N/Nc2nc(Cl)c(Cl)cc2Cl)s1 | ? | 96 | 28 | –
CCc1cccc(NC(=O)Cn2c(=O)n(CCC(=O)NCc3ccccc3Cl)c(=O)c3sccc32)c1 | – | · | · | –
COC(=O)NC(c1ccccc1)c1c[nH]c2ccccc12 (stereo not drawn) | · | · | · | –
Cc1ccnc(Sc2ccc([N+](=O)[O-])cc2[N+](=O)[O-])n1 | ? | – | – | 13µM
O=C(Nc1ccc(O)cc1)C1CCCO1 (stereo not drawn) | – | – | – | –
O=C(/C=C/c1ccncc1)c1cc(Cl)ccc1O | – | – | – | –
Cc1c(NC(=O)c2ccc(Cl)nc2)cccc1-c1nc2cccnc2s1 | · | – | – | ·
CC(C)c1ccc(C(=O)NCc2ccc(Cl)cc2)cc1 | – | 141 | 74 | ?
Cc1ccc2nc(-c3ccc(NC(=O)COC(=O)c4ccco4)cc3)sc2c1 | 2.2µM | 80 | 46 | 1.3µM
Cc1ccccc1OCCNC(=S)Nc1ccccc1 | ? | – | – | ?
CCOc1ccc(/C=N/n2cnnc2)cc1 | – | – | – | –
SMILES | LASV entry inh | Shiga toxin inh | Cycloheximide cs | Marburg entry inh
CCCCc1ccc(NC(=O)Nc2cccnc2)cc1 | · | 153 | 76 | ·
CCN(CC(=O)Nc1ccc2c(c1)OCCO2)CC(=O)Nc1ccc2c(c1)OCO2 | – | – | – | –
CC(=O)Nc1ccc2nc(SCC(=O)Nc3ccc(N4CCOCC4)c(Cl)c3)sc2c1 | – | 98 | 69 | –
COc1cccc(CN(C(=O)c2cc3ccccc3oc2=O)C2CC2)c1 | – | 78.1 | 25.6 | –
Nc1ccc(Sc2ccc(N)cc2)cc1 | – | · | · | ?
CCc1ccc(NC(=S)NCc2ccccc2)cc1 | – | 142 | 34 | –
CCCCn1nnnc1SCC(=O)c1ccc(C)c(C)c1 | – | – | 37.8 | –
COCCCNC(=O)c1oc2c(c1C)-c1nn(Cc3cccc(Cl)c3)cc1CC2 | – | · | · | ·
CCC(=O)Nc1ccc(NC(=O)c2oc3ccccc3c2C)cc1 | · | – | 10 | ·
CC(C)(C)C(=O)c1cn(CC(=O)NCc2ccco2)c2ccccc12 | · | 96 | 36 | ·
O=C(NCc1cccc(C(F)(F)F)c1)N1CCN(S(=O)(=O)c2ccccc2F)CC1 | · | – | – | ?
CC1CCCC(C)N1C(=O)COC(=O)c1ccc2c(c1)OCO2 (stereo not drawn) | – | – | 17 | ?
Cc1ccccc1OCc1nc2ccccc2[nH]1 | ? | 62 | 57 | ?
CCCCCCCn1c(=O)c(C(=O)OC)c(N)c2ccccc21 | ? | – | – | ?
CC(=O)c1cccc(NS(=O)(=O)c2ccc(-c3cc(C)no3)s2)c1 | · | – | – | ·
COc1ccc(/C=N/NC(=O)c2ccccc2O)cc1Cn1cc([N+](=O)[O-])cn1 | · | – | 24 | ·
O=C1NC(=NCc2ccccc2)S/C1=C/c1ccc(O)cc1 | ? | – | 13.1 | ?
O=C(NCCN1C(=O)S/C(=C\c2ccc(F)cc2)C1=O)C1CCN(S(=O)(=O)c2cccs2)CC1 | – | – | – | –
Cc1cc(NCCCN)nc(-c2ccccc2O)n1 | ? | – | 25.4 | –
COc1ccccc1Nc1ncc(C(=O)N2CCN(Cc3ccc(OC)c(OC)c3OC)CC2)c2ccccc12 | 12.6µM | – | – | ?
CCCCCn1c(CN2CCN(c3ccc(OC)cc3)CC2)nc2c1c(=O)[nH]c(=O)n2C | ? | · | · | –
Cc1cc(C(=O)Nc2sc3c(c2C#N)CCCC3)no1 | ? | 52 | 37 | ?

Screening results as filed in PubChem BioAssay.
